Counter-ions that a name gives are not always drawn.
System: Saccharomyces cerevisiae
Assay: fraction of cells in G1 phase (DNA content, flow cytometry); higher = more cells with unreplicated DNA (G1 delay)
Conditions: temperature: 30 C; YPD; BY4741 PDR5+ SNQ2+; drug added to: actively dividing cells; 4.33 h
Protocol: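 S. cerevisiae cultures in YPD at 30°C were treated with each drug of the Enzo FDA-approved library at 20 µg/ml (final µM given per drug). Cells were fixed after 6–7 h (S1) or 6 h (S2), or after 4.33 h for BY4741 (S3), then stained with SYTOX Green. %G1 is the Dean-Jett-Fox G1 peak area divided by the G1+G2/M peak areas, written as a fraction and averaged over at least two independent experiments. DMSO reference: mean ~0.49; >0.60 is called High G1 and <0.3876 Low G1. Scale: lower means mitotic delay.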

Row | SMILES | fraction of cells in G1 phase
1 | CC[C@@]1(O)C[C@H](O[C@H]2C[C@H](N(C)C)[C@H](O[C@H]3C[C@H](O)[C@H](O[C@H]4CCC(=O)[C@H](C)O4)[C@H](C)O3)[C@H](C)O2)c2c(cc3c(c2O)C(=O)c2c(O)cccc2C3=O)[C@H]1C(=O)OC [Aclarubicin] (24.6339 µM) | 0.431
2 | COc1c(N2C[C@@H]3CCCN[C@@H]3C2)c(F)cc2c(=O)c(C(=O)O)cn(C3CC3)c12 [Moxifloxacin HCl] (45.6725 µM) | 0.402

Same assay, conditions: temperature: 30 C; YPD; JTY2953 pdr5 snq2 (sensitized); drug added to: actively dividing cells; 6 h

Row | SMILES | fraction of cells in G1 phase
3 | Clc1ccc(COC(Cn2ccnc2)c2ccc(Cl)cc2Cl)c(Cl)c1 (stereo not given) [Miconazole] (48.0611 µM) | 0.467
4 | CSc1ccc2c(c1)N(CCC1CCCCN1C)c1ccccc1S2 (stereo not given) [Thioridazine HCl] (53.969 µM) | 0.469
5 | CC[C@H](c1ccc(O)cc1)[C@@H](CC)c1ccc(O)cc1 [Hexestrol] (73.9714 µM) | 0.481
6 | c1ccc(-c2ccc(C(c3ccccc3)n3ccnc3)cc2)cc1 (stereo not given) [Bifonazole] (64.4325 µM) | 0.474

Same assay, conditions: temperature: 30 C; YPD; JTY2953 pdr5 snq2 (sensitized); drug added to: cultures diluted from stationary phase; 6-7 h

Row | SMILES | fraction of cells in G1 phase
7 | CC(C)(O/N=C(\C(=O)N[C@@H]1C(=O)N2C(C(=O)[O-])=C(C[n+]3ccccc3)CS[C@H]12)c1csc(N)n1)C(=O)O [Ceftazidime] (36.5909 µM) | 0.486
8 | O=c1[nH]c(=O)n([C@H]2C[C@H](O)[C@@H](CO)O2)cc1I [Idoxuridine] (56.4808 µM) | 0.515
9 | CC(C)(C)NCC(O)c1ccc(O)c(CO)c1 (stereo not given) [Salbutamol sulfate] (83.5711 µM) | 0.535
10 | Nc1nc2c(ncn2COCCO)c(=O)[nH]1 [Acycloguanosine] (88.8066 µM) | 0.472
11 | CCS(=O)(=O)CCn1c([N+](=O)[O-])cnc1C [Tinidazole] (80.8818 µM) | 0.443
12 | N.N.O=C([O-])C[O-].[Pt+2] [Nedaplatin] (65.9657 µM) | 0.545
13 | C#C[C@]1(O)CC[C@H]2[C@@H]3CCC4=CC(=O)CC[C@@H]4[C@H]3CC[C@@]21CC [Levonorgestrel] (64.009 µM) | 0.509
14 | COc1cc(NS(=O)(=O)c2ccc(N)cc2)nc(OC)n1 [Sulfadimethoxine] (64.4467 µM) | 0.48
15 | CCOc1ccccc1OCCN[C@H](C)Cc1ccc(OC)c(S(N)(=O)=O)c1 [Tamsulosin HCl] (48.9571 µM) | 0.507
16 | COc1cc(NC(C)CCCN)c2ncccc2c1 (stereo not given) [Primaquine phosphate] (77.1146 µM) | 0.461
17 | CCCCN1CCCCC1C(=O)Nc1c(C)cccc1C (stereo not given) [Bupivacaine HCl] (69.3393 µM) | 0.447
18 | CCCN[C@H]1CCc2nc(N)sc2C1 [Pramipexole] (94.6382 µM) | 0.48
19 | Clc1ccc(COC(Cn2ccnc2)c2ccc(Cl)cc2Cl)c(Cl)c1 (stereo not given) [Miconazole] (48.0611 µM) | 0.869
20 | Clc1ccc2c(c1)CCc1cccnc1C2=C1CCNCC1 [Desloratadine] (64.3439 µM) | 0.5
21 | COc1ccc2c(c1)c(CC(=O)OCC(=O)O)c(C)n2C(=O)c1ccc(Cl)cc1 [Acemetacin] (48.0961 µM) | 0.489
22 | CCC[S+]([O-])c1ccc2[nH]c(NC(=O)OC)nc2c1 (stereo not given) [Ricobendazole] (71.0895 µM) | 0.485
23 | Oc1ccc(C2CNCCc3c2cc(O)c(O)c3Cl)cc1 (stereo not given) [Fenoldopam mesylate] (65.41 µM) | 0.533

Row | SMILES | fraction of cells in G1 phase
24 | c1cnc(N2CCN(Cc3ccc4c(c3)OCO4)CC2)nc1 [Piribedil HCl] (67.0359 µM) | 0.532
25 | CC[C@@]1(O)C[C@H](O[C@H]2C[C@H](N(C)C)[C@H](O[C@H]3C[C@H](O)[C@H](O[C@H]4CCC(=O)[C@H](C)O4)[C@H](C)O3)[C@H](C)O2)c2c(cc3c(c2O)C(=O)c2c(O)cccc2C3=O)[C@H]1C(=O)OC [Aclarubicin] (24.6339 µM) | 0.364
26 | CSc1ccc2c(c1)N(CCC1CCCCN1C)c1ccccc1S2 (stereo not given) [Thioridazine HCl] (53.969 µM) | 0.729
27 | CC[C@H](c1ccc(O)cc1)[C@@H](CC)c1ccc(O)cc1 [Hexestrol] (73.9714 µM) | 0.895
28 | Nc1ccn([C@@H]2O[C@H](CO)[C@@H](O)[C@@H]2O)c(=O)n1 [Cytarabine] (82.2297 µM) | 0.477
29 | O=C(CCCCCCC(=O)Nc1ccccc1)NO [Vorinostat] (75.6716 µM) | 0.482
30 | Cc1cnc(C(=O)O)c[n+]1[O-] [Acipimox] (129.764 µM) | 0.493
31 | CN(C/C=C/C#CC(C)(C)C)Cc1cccc2ccccc12 [Terbinafine HCl] (68.6247 µM) | 0.5
32 | COc1c(N2C[C@@H]3CCCN[C@@H]3C2)c(F)cc2c(=O)c(C(=O)O)cn(C3CC3)c12 [Moxifloxacin HCl] (45.6725 µM) | 0.212
33 | Cc1ccc(C(=O)c2ccc(CC(=O)O)n2C)cc1 [Tolmetin Na] (77.7328 µM) | 0.482
34 | CN1CCN(c2c(F)cc3c(=O)c(C(=O)O)cn(CCF)c3c2F)CC1 [Fleroxacin] (54.1497 µM) | 0.479
35 | NC(N)=Nc1nc(CSCC/C(N)=N/S(N)(=O)=O)cs1 [Famotidine] (59.2687 µM) | 0.499
36 | CC1Cc2ccccc2N1NC(=O)c1ccc(Cl)c(S(N)(=O)=O)c1 (stereo not given) [Indapamide] (54.6685 µM) | 0.511
37 | c1ccc(-c2ccc(C(c3ccccc3)n3ccnc3)cc2)cc1 (stereo not given) [Bifonazole] (64.4325 µM) | 0.758
38 | CC=CC(=O)N(CC)c1ccccc1C [Crotamiton] (98.3833 µM) | 0.503
39 | CC(c1cc2ccccc2s1)N(O)C(N)=O (stereo not given) [Zileuton] (84.6401 µM) | 0.53
40 | O=C(O[C@@H]1C[C@@H]2C[C@H]3C[C@H](C1)N2CC3=O)c1c[nH]c2ccccc12 [Dolasetron] (61.6555 µM) | 0.494
